Measured values from PubChem BioAssay AID602125 (The Scripps Research Institute Molecular Screening Center, 2011).
The whole screen tested about 1,300 compounds, of which about 110 (8.5%) were called active. Cut-off read from the data, not from the text of the source: active = inhibition above about 6.5%; inactive = the rest. A selection follows.

Test: GFP fluorescence inhibitors and quenchers, artefact control for Rin1-Abl interaction inhibitor project, biochemical (AID 602125);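 note: ABL1-eGFP fusion protein alone without its partner RIN1-SBP; 0% = protein with vehicle and 100% = wells lacking protein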
Settings: inhibitors/quenchers counterscreen, at 6.75 µM, hits give high values

SMILES	inhibition
Oc1cccc2cc(-c3ccncc3)cnc12	11.6% (active)
NS(=O)(=O)c1ccc(CCNC(=O)Nc2ccc(Cl)cc2)cc1	2.08% (inactive)
CC(CCO)Nc1nc2c([nH]1)c(=O)n(C)c(=O)n2C (stereo not drawn)	-2.15% (inactive)
O=c1cc(CO)oc(CN2CCC(Cc3ccccc3)CC2)c1O	0.68% (inactive)
CCc1ccc(CN(C)C(C)C(=O)Nc2ccc(S(=O)(=O)N3CCCC3)cc2)cc1 (stereo not drawn)	-0.29% (inactive)
CC(=O)Nc1ccc(CN2CCC(Oc3ccc(C(=O)N4CCCC4)cc3)CC2)cc1	-0.82% (inactive)
OC[C@@H]1CN(Cc2ccc(Cl)cc2)C[C@H](n2cnc3c(NCc4ccncc4)ncnc32)O1	0.89% (inactive)
CC(C)CNS(=O)(=O)c1ccc(C(=O)Nc2ccc3c(c2)OCO3)cc1	-1.46% (inactive)
Oc1c(CN2CCN(c3ccc(F)cc3)CC2)cc(Cl)c2cccnc12	1.29% (inactive)
CN(C)c1ccc(N/C=C/C(=O)C(F)(F)F)cc1	0.06% (inactive)
O=C(c1cn(-c2ccccc2)nc1-c1cc2ccccc2oc1=O)N1CCOCC1	-1.57% (inactive)
Cc1cc(NC(=O)CSCC(=O)NC(C)c2ccccc2)no1 (stereo not drawn)	0.79% (inactive)
CCOC(=O)N1CCN(C(=O)C2CCCN(c3ncnc4c3sc3cccc(F)c34)C2)CC1 (stereo not drawn)	0.85% (inactive)
CCOC(=O)N1CCC(c2cc(=O)n(-c3ccccc3)[nH]2)CC1	-3.53% (inactive)
COc1ccc(CNC(=O)c2cc(C(=O)C3CC3)c[nH]2)cc1	0% (inactive)
Cc1nn(-c2ncc(C(F)(F)F)cc2Cl)c(=O)n1-c1ccccc1	-0.58% (inactive)
Nc1cc(=O)c2[nH]cnc2[nH]1	0.27% (inactive)

SMILES	inhibition
O=C(Nc1ccc(OC(F)(F)F)cc1)c1ccc2c(c1)no[n+]2[O-]	0.62% (inactive)
Cc1ccc(-n2c(SCC(=O)NCc3ccc4c(c3)OCO4)nnc2-c2cccnc2)c(C)c1	0.57% (inactive)
Cc1ccc(C(NC(=O)C2CCN(CCOc3ccc(Cl)cc3Cl)CC2)c2ccccn2)cc1 (stereo not drawn)	-1.38% (inactive)
COc1cc(C(=S)N2CCOCC2)ccc1O	-0.21% (inactive)
O=C(CC1SCCNC1=O)Nc1ccc(Cl)cc1 (stereo not drawn)	0.84% (inactive)
CN(C(=O)c1ccc(NC(=O)Cc2cccc(NC(=O)C3CCN(C(=O)c4ccccc4)CC3)c2)cc1)C1CC1	-0.72% (inactive)
CCOc1ccc(CNC(=O)C2CCCN(c3nnc(C)c4c(C)n(-c5ccccc5)nc34)C2)cc1 (stereo not drawn)	-0.63% (inactive)
O=C(COc1ccc(S(=O)(=O)NCCc2ccccc2)cc1)N1CCCC1	-1.34% (inactive)
CCCn1c(N)c(C(=O)CSc2nnc(-c3cccnc3)n2-c2ccc(C)cc2C)c(=O)[nH]c1=O	-2.86% (inactive)
C=CCn1cc(C(=O)NCc2ccc(Cl)cc2)c(=O)c2cc(S(=O)(=O)N(CC)CC)ccc21	-0.53% (inactive)
Cc1cc2ccccc2n1CCNC(=O)COc1ccc2ccccc2c1	0.81% (inactive)
C=CCn1c2ccccc2c2nnc(SCc3[nH]c(=O)[nH]c3C(=O)CCCCC(=O)OCC)nc21	0.3% (inactive)
Cc1ccccc1CN1C[C@@H]2C[C@@H](c3ccc4nsnc4c3)N3CCC[C@@]23C1=O	0.34% (inactive)
O=C(CNCc1ccco1)Nc1cc(S(=O)(=O)N2CCOCC2)ccc1N1CCCC1	2.49% (inactive)
C#CCOCCOCCOCCNc1nc(N2CCN(C(=O)C(Cc3ccc(O)cc3)n3cc(C(N)CC(C)C)nn3)CC2)nc(N2CCN(C(=O)C(Cc3ccc(O)cc3)n3cc(C(N)C(C)CC)nn3)CC2)n1 (stereo not drawn)	-1.04% (inactive)
CN(CC(=O)Nc1ccc(F)cc1)CC(=O)Nc1ccc(Cl)c(S(=O)(=O)N2CCOCC2)c1	-1.92% (inactive)
